Results taken from PubChem BioAssay AID485273 (Sanford-Burnham Center for Chemical Genomics, 2010).
Among all 330,000 compounds or so, about 1,500 (0.45%) were called active. Rule as the data show it: active = inhibition above about 45% (passing the limit was not always enough); inconclusive = no clear call, values can overlap the other calls. This excerpt belongs to a sample that is enriched for actives.

The compounds below were run against Ubiquitin-conjugating enzyme E2 N (Homo sapiens) (UniProt P61088) (assay: UBC13 polyubiquitin chain formation inhibitors, primary screen, biochemical, TR-FRET, uHTS (AID 485273)). Details: at 20 µM, stronger effect = higher value.
Ubiquitin-conjugating enzyme E2 N (Homo sapiens), sequence (P61088 whole entry, looked up): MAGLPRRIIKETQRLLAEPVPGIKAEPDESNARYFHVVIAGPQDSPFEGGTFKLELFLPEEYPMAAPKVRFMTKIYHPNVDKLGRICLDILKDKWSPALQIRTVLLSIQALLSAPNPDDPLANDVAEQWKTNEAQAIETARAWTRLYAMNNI

inhibition, inactive:
COc1ccc(NC2=CC(=S)NC(C)(C)C2)cc1 -9.8%
O=S(=O)(Cc1cc(Sc2ccccc2)nc(-c2ccccc2)n1)c1ccccc1 -3.4%
COc1ccc(CNC(=O)C2CCN(S(=O)(=O)c3ccc(SC)cc3)CC2)cc1 6.2%
CCOCCCNC(=O)C(=O)NCCCOCC -2.5%
Cc1c(C(=O)N2CCN(c3ccc(F)cc3)CC2)oc2c1C(=O)CCC2 3.2%
CN(c1ccccn1)c1ncnc2[nH]ncc12 5.9%
Cc1ccc(NC(=O)c2cc([N+](=O)[O-])ccc2Cl)c(O)c1 2.4%
CN(C)CCCN(C(=O)c1ccc(S(=O)(=O)N2CCCc3ccccc32)cc1)c1nc2ccc(F)cc2s1 37.2%
O=C1CCNCCN1[C@H](CO)Cc1ccccc1 -4.8%
Cc1ccc2c(c1)C(c1ccccc1)N(C(=O)c1ccc(S(=O)(=O)N3CCOCC3)cc1)CC(=O)N2 (stereo not drawn) 0.9%
CCCC(=O)N(CCN1CCOCC1)c1nc2ccc(OCC)cc2s1 -2.6%
COc1ccc2sc(N(CCCN(C)C)C(=O)c3ccc(S(=O)(=O)N(C)C4CCCCC4)cc3)nc2c1 15.5%
Cc1cccc(Nc2nc(NCCO)nc(N3CCCC3)n2)c1 11.1%
CCN(CC(=O)NCc1cccs1)C(=O)c1ccc(OC)c(S(=O)(=O)N2CCOCC2)c1 -0.3%
CCn1c(CNC(=O)c2cc(OC)c(OC)c(OC)c2)cc2cc(C)ccc21 5.6%
CCc1ccc(NC(=O)C(C)OC(=O)/C=C/c2cccc([N+](=O)[O-])c2)cc1 (stereo not drawn) -15.4%
C#CCOCCOCCOCCNc1nc(N2CCN(C(=O)C([C@@H](C)CC)n3cc(C(N)COC(=O)C(F)(F)F)nn3)CC2)nc(N2CCN(C(=O)[C@H](Cc3ccc(O)cc3)n3cc(C(N)[C@H](C)CC)nn3)CC2)n1 (stereo partly drawn) 37.1%
O=S(=O)(NC1CCCC1)c1ccc(-n2cnnn2)cc1 0.2%
C=CCNCCCCOc1ccccc1 9.8%
CCCCNC(=O)c1ccc(-n2c(=S)[nH]c3ccccc3c2=O)cc1 43.8%
Cc1nn(CCCC(=O)NCc2ccccc2Cl)c(=O)c2nccn12 -2.4%
Cc1ccccc1CN1C(=O)c2ccccc2Sc2ccc(C(=O)NCCCN3CCOCC3)cc21 15.4%
NC1=NC[C@@H](Cc2ccc(O)cc2)N1CC1CCCCC1 17.3%
CC(C)(c1ccccc1)c1ccc(OCCN)cc1 16.7%
CC(OC(=O)CN1C(=O)C2CCCCC2C1=O)C(=O)Nc1ncc(Cl)cc1Cl (stereo not drawn) -6.5%
COc1ccc(C)cc1S(=O)(=O)N(CC(=O)Nc1cccc([N+](=O)[O-])c1)c1ccc(C)cc1 -5.5%
O=C(CCN1C(=O)C2CCCCC2C1=O)Nc1ccc(OC(F)F)cc1 (stereo not drawn) 1.3%
CC(=O)NC(Cc1ccc(F)c(F)c1)C(=O)NC1CCN(c2nnnn2-c2ccccc2)CC1 (stereo not drawn) -5.3%
CCCCC(=O)Nc1ccc(C(=O)Nc2cc(C(F)(F)F)ccc2Cl)cc1 -15%
Cc1cc(C)n(CC(O)CN(c2ccccc2)S(=O)(=O)c2ccc3ccccc3c2)n1 (stereo not drawn) -8.5%
CCCCn1c(N)c(N(CCOC)C(=O)c2cccc(OCc3ccccc3)c2)c(=O)[nH]c1=O 0.1%
COc1cccc(/C=C2\Sc3ccc(C(=O)NCC4CCCO4)cc3N(C)C2=O)c1 (stereo not drawn) -7.4%
CCNC(=O)CCc1nc(-c2ccc(C)cc2)no1 0.3%
CCCCNC(=S)N/N=C1\CCCCc2ccccc21 0.6%
O=C(Nc1cccc(C(=O)NC2CC2)c1)c1ccc(F)c(S(=O)(=O)N2CCOCC2)c1 3.1%
Cc1cccc(C(=O)OC(C)CN2CCN(C)CC2)c1 (stereo not drawn) 9.9%
N#CCCn1ncc2ccccc21 0.9%
O=C(NNC(=S)Nc1ccccc1)c1cccc(S(=O)(=O)N2CCOCC2)c1 -21.6%
CC(C)(C)c1ccc(S(=O)(=O)N2CCN(C(=O)c3ccc4c(c3)C(=O)N(Cc3ccncc3)C4=O)CC2)cc1 6.4%
O=C(c1ccccc1)N1CCC(CC2CC(c3ccc(Cl)cc3)=NO2)(C(=O)NCC2CCCCC2)CC1 (stereo not drawn) 4.7%
CC1(C)CC(=O)c2sc(N)nc2C1 -5.4%
OCC1(CCOc2ccccc2)CCN(Cc2cn[nH]c2-c2ccccc2)CC1 2.5%
Cc1cc(C)n(CC(O)COc2ccc(C(C)(C)C)cc2)n1 (stereo not drawn) -14.2%
COC(=O)CNC(=O)c1cc(-c2ccncc2)nc2ccccc12 -0.6%
C#CCNC(=O)C1=C[C@@H](c2ccccc2)[C@H](CCCO)[C@@H](OCC)O1 0.9%
Cn1cc(S(=O)(=O)Nc2ccc(Cl)cc2Cl)c(=O)n(C)c1=O -9.5%
CN1CCN(C(=O)CCc2nc(-c3ccc(Cl)cc3)no2)CC1 -0.3%
O=c1c2c(ncn1Cc1ccccc1)nc1n2CCC1 1.8%
O=C(Nc1cccc([N+](=O)[O-])c1)Nn1cnnc1 -5.5%
O=C(c1ccccc1)c1ccc(C(=O)N2CCN(c3ccccc3)CC2)cc1 4.4%
C#CCOCCOCCOCCNc1nc(N2CCN(C(=O)[C@H](CO)n3cc([C@@H](N)C(C)C)nn3)CC2)nc(N2CCN(C(=O)[C@H](CCC(=O)O)n3cc([C@@H](N)[C@H](C)CC)nn3)CC2)n1 8.2%
Cc1cccc(N(C(=O)c2sc(C)nc2C)C(C(=O)NCC2CCCO2)c2ccccc2)c1 (stereo not drawn) 2.5%
Cc1ccc(Nc2nc(N)nc(CN3CCN(Cc4ccccc4)CC3)n2)cc1Cl 8.9%
COc1ccc(-c2sc3ccc(OC)cc3c2C#Cc2ccccn2)cc1 29.9%
CCOc1ccc(C(C(=O)NC2CCCC2)N(C(=O)c2snc(C(N)=O)c2N)C2CCCC2)cc1 (stereo not drawn) 5.2%
O=C(CNC(=O)Cc1ccccc1)NCC(=O)OCC(=O)c1ccccc1Cl 12%
O=C(O)CC1(CC(=O)Nc2cccc(C(F)(F)F)c2)CCCC1 -1.1%
COc1ccccc1NC(=O)CCN1CCN(c2ccc(Cl)cc2)CC1 -6%
Cc1nonc1C1CCCN1Cc1nc(-c2ccc(F)cc2F)oc1C (stereo not drawn) 0.7%
COc1cc(NC(=O)c2ccc(CNc3c(N4CCCC4)c(=O)c3=O)cc2)cc(OC)c1OC -3.8%
O=C(Cc1ccc(-n2c(=O)[nH]c3ccccc3c2=O)cc1)N1CCN(c2cccc(Cl)c2)CC1 -5.1%
CCn1cc(C(=O)NCC(=O)NC(C)(C)CO)c(=O)c2cc3c(cc21)OCO3 3.5%
CC1CCCN(C(C(=O)Nc2ccc(C(C)C)cc2)c2ccc3c(c2)OCO3)C1 (stereo not drawn) 9%
CCN(CC)S(=O)(=O)c1ccc(NC(=O)c2cccnc2Cl)c(NC(=O)c2cccnc2Cl)c1 -5.6%
C#CCOCCOCCOCCNc1nc(N2CCN(C(=O)Cn3cc(CCCCN)nn3)CC2)nc(N2CCN(C(=O)[C@H](CCCCN)n3cc(CCC(=O)O)nn3)CC2)n1 3.6%
CNc1nccc(-c2ccc(Cl)cc2)c1C#N 9.5%
c1ccc(C2CNCc3c2ccc2ccccc32)cc1 (stereo not drawn) 21.7%
O=C(c1ccc(F)cc1)N1CCC(C(=O)N2CCN(S(=O)(=O)c3ccccc3Br)CC2)CC1 13.6%
C#CCOCCOCCOCCNc1nc(N2CCN(C(=O)[C@H](CCC(=O)O)n3cc(CN)nn3)CC2)nc(N2CCN(C(=O)[C@H](CCC(=O)O)n3cc(CN)nn3)CC2)n1 2.2%
CCCCN1C(N)=NC[C@@H]1Cc1ccccc1 -6.3%
CCCCCCCC1(C)NC(=O)N(CC(=O)Nc2cc(C)on2)C1=O (stereo not drawn) 3.7%
CCn1ncc(CNC(=O)C2(C)CC2(Br)Br)c1C (stereo not drawn) -4.3%
CC(C)OCCCNC(=O)CN1C(=O)/C(=C/c2ccccc2F)Oc2ccccc21 1%
CCOC(=O)c1ccc(NC(=O)CCn2c(=O)oc3ccccc32)cc1 4.5%
CC(OC(=O)CNC(=O)c1ccco1)C(=O)Nc1ccc(Cl)cn1 (stereo not drawn) -3.2%
O=C1c2cccc3cccc(c23)C(=O)N1CCCCCc1n[nH]c(=S)o1 -1.2%
O=C(NCC(=O)N(c1ccccc1)C(C(=O)NCC1CCCO1)c1ccccc1)c1cccs1 (stereo not drawn) -2.5%
COc1ccc2c(CC(=O)NNC(=O)c3ccccc3F)coc2c1 7.9%
COc1ccc(N(C(=O)c2snc(C(N)=O)c2N)C(C(=O)NC2CCCC2)c2ccc(C)o2)c(OC)c1 (stereo not drawn) 12.9%
COc1cc2c(cc1OC)CN(C(C)C(=O)Nc1cccc(S(=O)(=O)N3CCOCC3)c1)CC2 (stereo not drawn) -1.1%

inhibition, active:
N#Cc1c(-c2ccc(Cl)cc2)c2c([nH]c1=S)CCCC2 47.4%
Cc1ccccc1C(=O)OC1OC(=O)C(Cl)=C1Nc1ccccc1 (stereo not drawn) 78%
CN1CCC(CN)(N2CCN(c3ccccc3)CC2)CC1 57.8%
S=c1nc2ccccc2c2nc(-c3cccnc3)[nH]n12 58.9%
NC(N)=N/N=C/c1ccc(OCc2ccc(Cl)cc2Cl)cc1 108%
C#CCOCCOCCOCCNc1nc(N2CCN(C(=O)C([C@@H](C)O)n3cc([C@@H](N)CCCCN)nn3)CC2)nc(N2CCN(C(=O)[C@H](CCCCN)n3cc(CN)nn3)CC2)n1 (stereo partly drawn) 107%
CCC(C(=O)NC1CCCC1)N(C(=O)c1snc(C(N)=O)c1N)c1ccc2c(c1)OCCO2 (stereo not drawn) 86.7%
COc1ccccc1NC(=O)CSc1nnc(-c2ccoc2C)n1CCc1ccccc1 94.2%
CCOc1ccc2nc(N(CCCN(C)C)C(=O)c3ccc(C(=O)c4ccccc4)cc3)sc2c1 87.8%
COc1cccc(N(C(=O)c2snc(C(N)=O)c2N)C(C(=O)NCC2CCCO2)c2c[nH]c3ccccc23)c1 (stereo not drawn) 59.9%
COc1ccc(-c2sc3ccccc3c2-c2ccc(OCCN3CCOCC3)cc2)cc1 54.3%
CCOC(=O)c1ccc(NC(=O)c2nc[nH]c2C(=O)NCc2ccccc2)cc1 65%
CN(C)CCCN(C(=O)c1ccc(S(=O)(=O)N2CCCCCC2)cc1)c1nc2cc3c(cc2s1)OCCO3 85.8%
COc1ccc(-c2nnc3ccc(SCc4ccccc4)nn23)cc1 49.1%
CN(C)c1ccnc2sc3c(=O)n(Cc4ccccc4)cnc3c12 48%
CC1CC(C)(C)n2c(O)c(N=NC(N)=S)c3cccc1c32 (stereo not drawn) 92.1%
Cc1ccc(C(=O)N/C(=C/c2ccc(-c3cccc([N+](=O)[O-])c3)o2)C(=O)NCCCN(C)C)cc1 57%
OCCNc1nc(Nc2ccc(Cl)c(Cl)c2)nc2ccccc12 68.2%
